Compound activity as filed in PubChem BioAssay.
This is a sample that favours compounds with a hit; in the whole collection about 6.8% have one here.
Pf Dd2 growth: P. falciparum Dd2 growth inhibitors, primary screen, SYBR Green fluorescence, single dose replicates; AID 1159554, 2015; activity change, % at 10 µM; 72 h; active compounds read low; 94,000 compounds, 2.3% hits; in the data active = activity change below about -80%; inconclusive = no clear call, values can overlap the other calls
T cruzi growth-1: T. cruzi intracellular proliferation inhibitors, primary screen, cell-based, beta-gal Tulahuen parasites, NIH3T3 host, luminescence; T. cruzi beta-gal in NIH3T3, GalScreen luminescence, 90 h; inhibition, % at 8.34 µM; 77,000 compounds, 5.9% hits; AID 624255, 2012;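 active = mean inhibition above about 93%, with at least 55% of replicates each passing it, limit read from the data, passing the limit was not always enough; inconclusive = only one of those two conditions holds; inactive = neither condition holds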
C diff HTS: C. difficile growth inhibitors, primary screen, HTS; 86,000 compounds, 0.25% hits; growth activity, negative = inhibition, % at 16 µg/mL (by protocol); Clostridium difficile clinical isolate growth, OD600, 24 h; active compounds read low; AID 1259249, 2017;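 active = mean growth activity at or below -80% and every replicate also at or below -80%; inconclusive = mean at or below -80% but some replicate above -80%; inactive = mean growth activity above -80%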
T cruzi growth-2: T. cruzi intracellular proliferation inhibitors, confirmation, cell-based, NIH3T3 host, beta-gal parasite, luminescence, cherry-pick. shares compounds with T cruzi growth-1. T. cruzi beta-gal in NIH3T3, GalScreen luminescence, 90 h. inhibition, % at 8.35 µM. 5,600 compounds, 72% hits. AID 651739, 2012;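 active = mean replicate inhibition above about 95% and at least 55% of replicates individually reaching it, limit read from the data; inconclusive = only one of the two criteria is met; inactive = neither criterion is met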
T cruzi growth-3: inhibitors of intracellular T. cruzi replication, confirmation, NIH3T3 host cells, beta-gal parasites, cherry-pick, set 2; T. cruzi beta-gal in NIH3T3, GalScreen luminescence, 90 h; 5,600 compounds, 21% hits; shares compounds with T cruzi growth-1; AID 651740, 2012; inhibition, % at 2.09 µM;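 active = mean inhibition above about 95%, with at least 55% of replicates also reaching it, limit read from the data; inconclusive = meets just one of the two conditions; inactive = meets neither condition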
3T3 cytotox: cytotoxicity in mouse NIH/3T3 fibroblasts, confirmation, cytotoxicity control for T. cruzi proliferation inhibitor project, cell-based, cherry-pick, single point; shares compounds with T cruzi growth-1; NIH/3T3 viability, CellTiter-Glo ATP luminescence, 90 h; cytotoxicity (signal decrease), % at 8.35 µM; 5,600 compounds, 14% hits;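 active = mean signal decrease across replicates above about 35% based on untreated-well scatter, with enough replicates individually passing, limit read from the data; inconclusive = no rule stated though some were filed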
NIH3T3 tox 2: NIH/3T3 fibroblast cytotoxicity, confirmation, cytotoxicity control, cell-based, cherry-pick, single point, set 2; inhibition, % at 24.9 µM; 5,600 compounds, 56% hits; NIH/3T3 viability, CellTiter-Glo ATP luminescence, 90 h; AID 651744, 2012; shares compounds with T cruzi growth-1;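 active = mean loss of cell viability signal at or above a set limit, and enough replicates individually reaching it; inconclusive = meets only the mean limit or only the replicate share; inactive = meets neither condition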
Each line names hits and unclear results; the compound was inactive in the other large screens (follow-up assays come after a bar, where shown); ! = repeats disagree.

N#C[C@@H]1[C@H](c2ccc(-c3ccc(F)cc3)cc2)[C@@H](CO)N1C(=O)Cc1ccccc1	none
COc1cccc(C#Cc2ccc3c(c2)O[C@H](CN(C)C)[C@H](C)CN([C@H](C)CO)S3(=O)=O)c1	none
C/C=C/c1ccc([C@H]2[C@@H](C#N)N(c3ncc(CC)s3)[C@@H]2CO)cc1	T cruzi growth-1 99.4 | T cruzi growth-2 102.0 | T cruzi growth-3 inactive | 3T3 cytotox inactive | NIH3T3 tox 2 inactive
CCCC#Cc1ccc2c(c1)O[C@H](CN(C)C(=O)Nc1ccc(OC)cc1)[C@@H](C)CN([C@H](C)CO)S2(=O)=O	none
OC[C@H]1[C@H](c2ccc(C#Cc3ccccc3F)cc2)[C@@H]2CN(Cc3cncnc3)CCCCN12	T cruzi growth-1 113 | T cruzi growth-2 99 | T cruzi growth-3 inactive | 3T3 cytotox inconclusive | NIH3T3 tox 2 106
CCCN1C[C@H](C)[C@@H](OC)CN(C)C(=O)c2ccc(NC(=O)c3ccccc3)cc2OC[C@H]1C	none (no result: C diff HTS)
N#C[C@H]1[C@@H](c2ccc(-c3cccc(F)c3)cc2)[C@@H](CO)N1c1nc(-c2ccccc2)cs1	none
CO[C@@H]1CN(C)C(=O)c2ccc(NC(=O)C3CC3)cc2OC[C@@H](C)N(C)C[C@@H]1C	none (no result: T cruzi growth-1, C diff HTS)
O=C(NC1CCCC1)N1CCCCN2[C@H](CO)[C@H](c3ccc(/C=C/c4ccccc4)cc3)[C@@H]2C1	T cruzi growth-1 114 | T cruzi growth-2 95 | T cruzi growth-3 100 | 3T3 cytotox inactive | NIH3T3 tox 2 103
C[C@@H]1CCCCO[C@@H](CN(C)CC2CCCCC2)[C@@H](C)CN([C@H](C)CO)C(=O)c2cc(NC(=O)Nc3ccccc3)ccc2O1	T cruzi growth-1 103 | T cruzi growth-2 105 | T cruzi growth-3 97 | 3T3 cytotox inactive | NIH3T3 tox 2 57
COc1ccc(S(=O)(=O)Nc2ccc3c(c2)C(=O)N([C@@H](C)CO)C[C@H](C)[C@H](CN(C)S(=O)(=O)c2ccc(OC)cc2)O3)cc1	none
CCCC#Cc1ccc2c(c1)O[C@@H](CN(C)C(=O)c1ccncc1)[C@H](C)CN([C@@H](C)CO)S2(=O)=O	none
C[C@H]1CN([C@@H](C)CO)S(=O)(=O)c2ccc(-c3ccc(F)cc3)cc2O[C@@H]1CN(C)C(=O)Nc1ccc(F)cc1	T cruzi growth-1 119 (no result: C diff HTS) | T cruzi growth-2 103 | T cruzi growth-3 inactive | 3T3 cytotox inactive | NIH3T3 tox 2 58
CC(C)CC#Cc1ccc2c(c1)O[C@@H](CN(C)C(=O)c1ccccc1)[C@@H](C)CN([C@@H](C)CO)S2(=O)=O	T cruzi growth-1 120 | T cruzi growth-2 102 | T cruzi growth-3 inactive | 3T3 cytotox inactive | NIH3T3 tox 2 103
C/C=C/c1ccccc1[C@H]1[C@@H](CO)N(S(=O)(=O)c2cccc(F)c2)[C@H]1C#N	none (no result: T cruzi growth-1)
CCCC#Cc1ccc2c(c1)O[C@H](CN(C)C(=O)c1ccncc1)[C@H](C)CN([C@@H](C)CO)S2(=O)=O	none
CC(C)CC#Cc1ccc2c(c1)O[C@H](CN(C)Cc1cncnc1)[C@H](C)CN([C@@H](C)CO)S2(=O)=O	none
C[C@@H]1CN([C@H](C)CO)C(=O)Cc2cc(NC(=O)Cc3ccccc3)ccc2O[C@H]1CN(C)Cc1ccc(C(=O)Nc2ccccc2N)cc1	none (no result: T cruzi growth-1)
COc1cccc(S(=O)(=O)N[C@H]2C=C[C@@H](CC(=O)NCc3ccncc3)O[C@@H]2CO)c1	none
C/C=C/c1ccc([C@H]2[C@@H](CO)N(c3ncc(CC)s3)[C@H]2C#N)cc1	T cruzi growth-1 97.8 | T cruzi growth-2 inactive | T cruzi growth-3 inactive | 3T3 cytotox inactive | NIH3T3 tox 2 inactive
COc1ccccc1NC(=O)N[C@@H]1CC[C@@H](CCNC(=O)Cc2ccccn2)O[C@H]1CO	none (no result: T cruzi growth-1)
C[C@@H]1CN([C@@H](C)CO)S(=O)(=O)c2ccc(-c3ccccc3)cc2O[C@@H]1CN(C)C(=O)Nc1ccccc1F	none (no result: C diff HTS)
COc1ccc(NC(=O)Nc2ccc3c(c2)[C@H]2C[C@H](CC(=O)NCCc4ccccc4)O[C@@H](CO)[C@H]2O3)cc1	T cruzi growth-1 148 | T cruzi growth-2 105 | T cruzi growth-3 inactive | 3T3 cytotox inactive | NIH3T3 tox 2 inactive
COCC(=O)N(C)C[C@H]1Oc2ncc(-c3ccccc3OC)cc2C(=O)N([C@@H](C)CO)C[C@H]1C	none (no result: T cruzi growth-1)
C[C@H]1CCCCO[C@H](CN(C)C(=O)C2CCCCC2)[C@@H](C)CN([C@@H](C)CO)C(=O)c2cc(NC(=O)Nc3ccc(C(F)(F)F)cc3)ccc2O1	Pf Dd2 growth inconclusive, T cruzi growth-1 121 | T cruzi growth-2 96 | T cruzi growth-3 111 | 3T3 cytotox inactive | NIH3T3 tox 2 31
CCC(=O)N1C[C@H](O)COC[C@@H]2O[C@@H](CC(=O)N3CCCCC3)CC[C@H]21	none
CC(C)CC#Cc1ccc2c(c1)O[C@H](CN(C)C(=O)c1ccccc1)[C@@H](C)CN([C@H](C)CO)S2(=O)=O	none (no result: T cruzi growth-1)
COc1ccc(NC(=O)Nc2ccc3c(c2)[C@@H]2C[C@@H](CC(=O)NCCc4ccccc4)O[C@H](CO)[C@@H]2O3)cc1	T cruzi growth-1 133 | T cruzi growth-2 105 | T cruzi growth-3 inactive | 3T3 cytotox inactive | NIH3T3 tox 2 inactive
C[C@@H]1CN([C@@H](C)CO)C(=O)Cc2cc(NC(=O)Nc3cccc4ccccc34)ccc2O[C@H]1CN(C)Cc1ccc(-c2ccccc2)cc1	T cruzi growth-1 107.4 | T cruzi growth-2 102.4 | T cruzi growth-3 106.1 | 3T3 cytotox inactive | NIH3T3 tox 2 inactive
O=C(Cc1cccnc1)N1CC(=O)N2[C@H](C1)[C@@H](c1ccc(C#CC3CCCCC3)cc1)[C@@H]2CO	none (no result: T cruzi growth-1)
Cc1cccc(-c2ccc([C@H]3[C@H]4CN(C(=O)c5ccncc5)CCCCN4[C@H]3CO)cc2)c1	none
C[C@H]1CN([C@@H](C)CO)C(=O)c2cccc(NC(=O)C3CC3)c2O[C@H]1CN(C)C(=O)Nc1ccc2c(c1)OCO2	none
COc1ccc(CN(C)C[C@H]2Oc3c(NC(=O)Nc4c(C)noc4C)cccc3C(=O)N([C@H](C)CO)C[C@@H]2C)cc1	none
Cc1ccc(S(=O)(=O)N(C)C[C@@H]2Oc3ncc(/C=C/c4ccccc4)cc3C(=O)N([C@H](C)CO)C[C@@H]2C)cc1	T cruzi growth-1 120 | T cruzi growth-2 102 | T cruzi growth-3 inactive | 3T3 cytotox inactive | NIH3T3 tox 2 54
O=C(NCC(F)(F)F)[C@@H]1[C@@H](CO)[C@@H]2Cn3c(cccc3=O)[C@H]1N2C(=O)C1CC1	T cruzi growth-1 inconclusive | T cruzi growth-2 inactive | T cruzi growth-3 inactive | 3T3 cytotox inactive | NIH3T3 tox 2 inactive
COc1ccc2c3c([nH]c2c1)[C@@H](CO)N(Cc1ccccc1)CC31CCN(C)CC1	none (no result: T cruzi growth-1)
